This is part of a sample that, as a whole, favours compounds with a hit. Of some 83,000 tested, about 20% had one in any assay.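 Percent growth is the endpoint: 0 to 100 indicates growth inhibition (40 means 60% inhibition), 0 means no net growth, and negative values indicate cell death.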 Unmarked numbers belong to inactive results. Activity calls are given as the source filed them. Rule for the calls: active = growth percent below 10; inactive = the rest.
Legend:
Assay in all cases: NCI-60 one-dose screen, 48 h (100 = growth as untreated, 0 = no growth, -100 = all killed)
Conditions in all cases: 10 µM unless noted
NCI-H23 lung = tested on: NCI-H23 lung
NCI-H226 lung = tested on: NCI-H226 lung
NCI-H322M lung = tested on: NCI-H322M lung
HOP-62 NSCLC = tested on: HOP-62 NSCLC
NCI-H460 lung = tested on: NCI-H460 lung
HOP-92 NSCLC = tested on: HOP-92 NSCLC
NCI-H522 lung = tested on: NCI-H522 lung
A549/ATCC NSCLC = tested on: A549/ATCC NSCLC
786-0 renal = tested on: 786-0 renal
COLO 205 colon = tested on: COLO 205 colon
DU-145 prostate = tested on: DU-145 prostate
K-562 leukemia = tested on: K-562 leukemia
MALME-3M melanoma = tested on: MALME-3M melanoma
MDA-MB-231 breast = tested on: MDA-MB-231 breast
RXF 393 renal = tested on: RXF 393 renal
SF-268 CNS = tested on: SF-268 CNS
SF-295 CNS = tested on: SF-295 CNS
SF-539 CNS = tested on: SF-539 CNS
UACC-257 melanoma = tested on: UACC-257 melanoma
M14 melanoma = tested on: M14 melanoma

Row | Structure (SMILES) | growth (NCI-H23 lung) | growth (NCI-H226 lung) | growth (NCI-H322M lung) | growth (HOP-62 NSCLC) | growth (NCI-H460 lung) | growth (HOP-92 NSCLC) | growth (NCI-H522 lung) | growth (A549/ATCC NSCLC) | growth (786-0 renal) | growth (COLO 205 colon) | growth (DU-145 prostate) | growth (K-562 leukemia) | growth (MALME-3M melanoma) | growth (MDA-MB-231 breast) | growth (RXF 393 renal) | growth (SF-268 CNS) | growth (SF-295 CNS) | growth (SF-539 CNS) | growth (UACC-257 melanoma) | growth (M14 melanoma)
1 | COc1ccccc1OCC(=O)N1CCCCCC1 | 92.8% | 92.1% | 105% | 104% | 105% | 82.8% | 96% | 92.1% | 117% | 110% | 107% | 83.3% | 89.2% | 113% | 97% | 108% | 106% | 104% | 93.3% | 119%
2 | COc1ccc(/C=C\c2nc3ccccc3s2)cc1OP(=O)(O)O | 43.4% | 66.3% | 59.8% | 49.3% | 20.7% | 90.2% | 12.5% | 42.3% | 64.7% | 112% | 29.1% | 10.4% | 71.3% | 49.2% | 2.73% (active) | 60.2% | 40.8% | -10.2% (active) | 83.1% | 25.5%
3 | NC(=O)c1cccc(-n2ccc3cc(NC(=O)Nc4cc(C(F)(F)F)cc(C(F)(F)F)c4)ccc32)n1 | 44.5% | 70% | 71.4% | 44.8% | 29% | 52.5% | 59.1% | 34.1% | 24.3% | 62.5% | 50.7% | 33.4% | 43.1% | 65.5% | 7.56% (active) | 38.5% | 18.5% | 52.2% | 72.2% | 51%
4 | CC(C)(C#N)N1CCN(c2ccccc2Cl)CC1 | 98.8% | 103% | 94.8% | 102% | 104% | 98% | 90.9% | 95.1% | 97.9% | 113% | 105% | 96.4% | 91.2% | 110% | 118% | 101% | 97.2% | 96.8% | 92.1% | 99.2%
5 | O=C1Nc2c(ccc(Cl)c2Cl)/C1=C/c1ccc(F)cc1 | 87.2% | 84.8% | 93.9% | 89.3% | 97.8% | 42.1% | 76.4% | 41.1% | 76.7% | 97.7% | 113% | 85% | 105% | 83.6% | – | 88.8% | 109% | 94.8% | 97.9% | –
6 | O=C1/C(=C\c2cn(Cc3ccccc3)c3ccc(Br)cc23)c2ccccc2N1c1c(Cl)cccc1Cl | 96.9% | 91.6% | 96.8% | 98.5% | 107% | 57.1% | 80.7% | 90.5% | 99.2% | 108% | 127% | 109% | 109% | 98% | 101% | 113% | 98.5% | 103% | 102% | 105%
7 | O=c1[nH]nc(-c2ccc(Cl)cc2)cc1Cc1cccc([N+](=O)[O-])c1 | 104% | 91.9% | 119% | 96.3% | 99.9% | 44.2% | 90.6% | 81.9% | 103% | 101% | 98.7% | 94.2% | 119% | 72.6% | – | 95.4% | 92.4% | 98.5% | 97% | –
8 | CC(C)(C)OC(=O)N1CCN(c2ccc(N)cc2)C(=O)C1 | 97.7% | 100% | 107% | 106% | 111% | 127% | 107% | 104% | 100% | 113% | 115% | 99.9% | 106% | 98.8% | 110% | 103% | 98.2% | 107% | 107% | 101%
9 | COc1cc(CCNc2nc3cc(N)cc(N)c3nc2-c2ccccc2)cc(OC)c1 | 19.3% | 90.5% | 23.8% | -35.1% (active) | 34.1% | -71.2% (active) | -65.1% (active) | 78.3% | -60% (active) | -60.8% (active) | 85.7% | -71.2% (active) | -66.4% (active) | -22.6% (active) | -64.4% (active) | 7.74% (active) | 60.8% | -31.7% (active) | 88.9% | -32.8% (active)
10 | COc1cccc(NC(=O)c2cccc(-c3cc(=O)c4c(OC)c(OC)c(OC)cc4o3)c2)c1 | 63.1% | 63.3% | 80.1% | 59.5% | 60.1% | 41.9% | 46.6% | 62.8% | 68.9% | 68.3% | 71.8% | 40.3% | 84.8% | 59.6% | 47.9% | 63.1% | 70.8% | 77.5% | 92.4% | 73.5%
11 | CC(Oc1ccc(C(=O)NS(=O)(=O)C(C)(C)C)cc1C(F)(F)F)c1ccc(Oc2ccccc2)cn1 (stereo unspecified) | 83.8% | 81.5% | 88.3% | 78.2% | 96.9% | 73.1% | 17.2% | 94.5% | 77.7% | 77.1% | 97% | 34.7% | 59.4% | 81% | 65.8% | 67.8% | 55.9% | 76% | 78.9% | 57.3%
12 | CCn1ccnc1C(=O)/C=C/c1ccc(CC(=O)Nc2ccc(F)cc2)cc1 | 29.2% | 87.4% | 35.4% | 8.48% (active) | 5.47% (active) | 62.8% | 18.2% | 32.9% | 24.6% | 33.4% | -24.8% (active) | 7.76% (active) | 92.4% | 25.9% | 26% | 5% (active) | 22.2% | 1.75% (active) | 83.5% | 75.5%
13 | FC(F)(F)c1cccc(Nc2ccccc2)c1 | 94.2% | 97.6% | 109% | 105% | 104% | 101% | 98.6% | 97.3% | 101% | 105% | 110% | 95.5% | 99.7% | 104% | 109% | 103% | 99.9% | 95.5% | 97.4% | 106%
14 | COC(=O)C1=C(C(=O)ONCCN(C)C)C2C=CC1(C(Cc1ccccc1)Nc1ccc(F)cc1)O2 (stereo unspecified) | 91.6% | 108% | 92.8% | 101% | 113% | 89.7% | 19.2% | 98.1% | 106% | -14.7% (active) | 95.6% | 10.5% | -9.2% (active) | 108% | 111% | 91.7% | 113% | 97.3% | 104% | 101%
15 | Cc1[nH]c(C(=O)Nc2ccccc2OCc2cccc(C(=O)NCCN)c2)c(Cl)c1Cl | 78% | 87.8% | 81.9% | 69.2% | 51.8% | 84.6% | 80.9% | 63.8% | 33.9% | 68.7% | 100% | -47.5% (active) | 58.4% | 76.8% | 65.2% | 67.9% | 87.8% | 84.9% | 104% | 87.8%
16 | CC1(C)NCCC[C@]2(C)[C@H]3CC=C4[C@@H]5C[C@@](C)(CO)CC[C@]5(C)CC[C@@]4(C)[C@]3(C)CC[C@@H]12 | 81.3% | 83.9% | 81.7% | 88.8% | 4.29% (active) | 38.3% | 73.8% | 51% | 55.5% | -4.98% (active) | 75.6% | 9.28% (active) | 57% | 58% | 57.8% | 67.1% | 64.1% | 64.6% | 55.1% | 33.6%

From PubChem BioAssay (NCI)
